This is a sample that favours compounds with a hit; in the whole collection about 6.7% have one here.
C diff HTS – inhibitors of Clostridium difficile growth. hit rate 0.25% among 86,000. AID 1259249. Clostridium difficile clinical isolate growth, OD600, 24 h; hits give low values. growth activity, negative = inhibition, % at 16 µg/mL (by protocol);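 active = mean growth activity at or below -80% and every replicate also at or below -80%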
Pf Dd2 inh – P. falciparum Dd2 growth inhibition | hit rate 2.3% among 94,000 | AID 1159554 | activity change, % at 10 µM | SYBR Green, 72 h; hits give low values; in the data active = activity change below about -80%
Tcruzi prolif – blocks T. cruzi growth in NIH3T3 culture. hit rate 5.9% among 77,000. T. cruzi beta-gal in NIH3T3, GalScreen luminescence, 90 h. AID 624255. inhibition, % at 8.34 µM;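 active = mean inhibition above about 93%, with at least 55% of replicates each passing it, limit read from the data, passing the limit was not always enough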
Numbers stand for hits; – = inactive; · = no result given; ! = repeats disagree.

SMILES	C diff HTS	Pf Dd2 inh	Tcruzi prolif
CN1[C@@H]2c3ccc(-c4ccccc4)c(=O)n3C[C@H]1[C@H](CO)[C@H]2C(=O)Nc1nccs1	–	–	–
C[C@@H]1CN([C@@H](C)CO)C(=O)c2cc(NC(=O)C3CCCCC3)ccc2O[C@@H](C)CCCCO[C@H]1CN(C)C(=O)Nc1cccc2ccccc12	–	–	–
CC(C)NC(=O)N(C)C[C@H]1Oc2ccc(NC(=O)Cc3ccccc3)cc2C(=O)N([C@H](C)CO)C[C@H]1C	–	–	·
C[C@H]1CN([C@@H](C)CO)C(=O)Cc2cc(NS(=O)(=O)c3cn(C)cn3)ccc2O[C@H]1CN(C)S(=O)(=O)c1ccc(Cl)cc1	–	–	–
COc1ccc2c3c(n(C)c2c1)[C@H](CO)N(C(=O)c1ccccc1)CC31CCN(C(C)=O)CC1	–	–	·
C[C@@H]1CCCCO[C@H](CN(C)C(=O)Nc2ccc(F)cc2)[C@H](C)CN([C@@H](C)CO)C(=O)c2cc(NS(=O)(=O)c3ccccc3)ccc2O1	–	-91.5	–
O=C(Cc1ccccn1)N[C@H]1CC[C@@H](CCNC(=O)c2cc(Cl)cc(Cl)c2)O[C@@H]1CO	·	–	–
Cn1cnc(CCNC(=O)C[C@H]2CC[C@H]3[C@@H](COC[C@H](O)CN3C(=O)Nc3ccccc3)O2)c1	–	–	–
COc1ccc2c3c(n(C)c2c1)[C@H](CO)N(C(=O)C1CCOCC1)CC31CCN(C(=O)Nc2cccc(F)c2)CC1	–	–	·
C/C=C/c1ccc(C2[C@@H]3CN(Cc4ccc5c(c4)OCO5)C[C@H]2N3)cc1 (stereo not given in full)	–	-94!	·
C[C@@H]1CCCCO[C@H](CN(C)S(=O)(=O)c2cccs2)[C@H](C)CN([C@H](C)CO)C(=O)c2cc(NS(=O)(=O)c3ccccc3)ccc2O1	–	-83	–
O=S(=O)(c1ccccc1F)N1CCCCN2[C@H](C1)[C@@H](c1ccc(-c3ccccc3)cc1)[C@@H]2CO	–	–	–
OC[C@@H]1[C@H](c2ccc(-c3ccccc3F)cc2)[C@@H]2CN(Cc3cccnc3)CCCCN12	–	–	–
COc1ccc2c3c(n(C)c2c1)[C@H](CO)N(C(=O)Cc1ccccc1)CC31CN(C(=O)Cc2ccccc2)C1	–	-83	·
C[C@@H]1CN([C@@H](C)CO)S(=O)(=O)c2ccc(C#CCN(C)C)cc2O[C@@H]1CN(C)Cc1ccccc1F	–	–	–
C[C@H]1CN([C@@H](C)CO)C(=O)c2cccc(NC(=O)C3CCCCC3)c2O[C@@H]1CN(C)Cc1ccc(C(=O)Nc2ccccc2N)cc1	–	-88	–
C[C@H]1CN([C@@H](C)CO)C(=O)c2cc(C#CC3CC3)cnc2O[C@@H]1CN(C)C(=O)Cc1ccccn1	·	–	–
Cc1ccc(S(=O)(=O)N(C)C[C@@H]2OCCCC[C@@H](C)Oc3ccc(NS(=O)(=O)c4ccc(F)cc4)cc3C(=O)N([C@H](C)CO)C[C@@H]2C)cc1	–	–	–
CN(C)C(=O)c1ccc(-c2ccc(C3[C@@H]4CN(Cc5ccc6c(c5)OCO6)C[C@H]3N4)cc2)cc1 (stereo not given in full)	–	-82!	·
C[C@@H]1CCCCO[C@@H](CN(C)S(=O)(=O)c2ccc(Cl)cc2)[C@H](C)CN([C@@H](C)CO)C(=O)c2cc(NC(=O)Nc3ccc(F)cc3)ccc2O1	–	–	–
C[C@H]1CCCCO[C@H](CN(C)C(=O)Nc2ccc(C(F)(F)F)cc2)[C@@H](C)CN([C@@H](C)CO)C(=O)c2cc(NS(=O)(=O)c3ccc(Cl)cc3)ccc2O1	–	-83.5	–
C[C@H]1CN([C@@H](C)CO)C(=O)c2c(c3ccccc3n2C)-c2ccccc2CO[C@@H]1CN(C)S(=O)(=O)c1cccs1	–	-85.6	–
C[C@H]1CN([C@@H](C)CO)S(=O)(=O)c2ccc(C3=CCCC3)cc2O[C@@H]1CN(C)S(=O)(=O)c1cn(C)cn1	–	–	–
C[C@@H]1CCCCO[C@H](CN(C)C(=O)Nc2ccc(C(F)(F)F)cc2)[C@H](C)CN([C@H](C)CO)C(=O)c2cc(NC(=O)C3CCCCC3)ccc2O1	–	–	–
C[C@H]1CN([C@@H](C)CO)S(=O)(=O)c2ccc(-c3ccncc3)cc2O[C@H]1CN(C)C(=O)Nc1ccc(C(F)(F)F)cc1	–	–	–
SMILES	C diff HTS	Pf Dd2 inh	Tcruzi prolif
Cc1noc(C)c1NC(=O)N(C)C[C@@H]1Oc2cc(C#CCC3CCCC3)ccc2S(=O)(=O)N([C@@H](C)CO)C[C@H]1C	–	–	·
COc1ccc2c3c([nH]c2c1)[C@@H](CO)N(C(=O)Cc1ccccc1)CC31CCN(C(=O)Cc2ccccc2)CC1	–	-87	·
CCC(=O)N1CC2(CN(C(=O)Nc3ccc(F)cc3)C2)c2c([nH]c3cc(OC)ccc23)[C@@H]1CO	–	-84	·
Cc1ccccc1-c1ccc([C@H]2[C@H](CO)N3CCCCN(C(=O)Nc4ccccc4)C[C@@H]23)cc1	–	–	–
Cc1ccccc1S(=O)(=O)N(C)C[C@@H]1OCc2ccccc2-c2c(n(C)c3ccccc23)C(=O)N([C@@H](C)CO)C[C@@H]1C	·	-88.9	–
Cc1ccc(S(=O)(=O)Nc2ccc3c(c2)C(=O)N([C@@H](C)CO)C[C@H](C)[C@@H](CN(C)S(=O)(=O)c2ccc(F)cc2)OCCCC[C@@H](C)O3)cc1	–	–	·
COc1ccc2c3c(n(C)c2c1)[C@H](CO)N(C(=O)c1ccccc1)CC31CCN(C(=O)c2ccccc2)CC1	–	-88	·
C[C@@H]1CCCCO[C@@H](CN(C)C(=O)Nc2ccc(C(F)(F)F)cc2)[C@@H](C)CN([C@@H](C)CO)C(=O)c2cc(NC(=O)C3CCCCC3)ccc2O1	–	-92	·
O=C(N[C@H]1CC[C@H](CCNS(=O)(=O)c2ccccc2)O[C@@H]1CO)c1cnccn1	–	–	–
C[C@@H]1CN([C@H](C)CO)C(=O)c2cccc(NC(=O)c3cnccn3)c2O[C@H]1CN(C)Cc1ccccc1	–	–	–
O=C(c1ccccc1F)N1C[C@@H]2[C@H](c3ccccc31)[C@H](CO)N2C(=O)c1cccnc1	–	–	–
C[C@@H]1CCCCO[C@H](CN(C)C(=O)Nc2ccc(F)cc2)[C@H](C)CN([C@@H](C)CO)C(=O)c2cc(NS(=O)(=O)c3cccs3)ccc2O1	–	-85.0	–
C[C@H]1CCCCO[C@H](CN(C)C(=O)Nc2ccc(F)cc2)[C@@H](C)CN([C@@H](C)CO)C(=O)c2cc(NC(=O)C3CCCCC3)ccc2O1	–	-86	–
CCC(=O)N1C[C@@H](O)COC[C@@H]2O[C@H](CC(=O)NC)CC[C@H]21	–	–	–
CCCN1[C@H](C(=O)N[C@@H](C)c2ccccc2)[C@@H](CO)[C@@H]2Cn3c(cccc3=O)[C@@H]21	–	–	·
